High-throughput results as filed in PubChem.
Shown are actives, neighbours in structure and some others; about 5.2% of the full set was active somewhere.
SMARCA2 act: activators of SMARCA2 function; 370,000 compounds, 1% hits; AID 652017; MG213 cells, MMTV-luciferase reporter, dexamethasone, overnight; activation, % at 9.1 µM; in the data active = activation above about 7.8%;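 note: 0% = vehicle wells and 100% = reference activator wells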
NR3A LBD binder: modulates the human NR3A ligand-binding domain. Tm shift relative to glycine control, % at 25 µM. AID 1259313. NR3A LBD differential scanning fluorimetry, Tm shift; 0% = protein alone, 100% = glycine-bound protein. 340,000 compounds, 2.5% hits;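 active = melting temperature shift of at least 10% of the positive control shift, at one fixed dose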
Vif inh: HIV Vif inhibition. HEK293T cells, Vif self-association by quenched fluorescence, imaging, 24 h. inhibition, % at 7.49 µM. 340,000 compounds, 0.35% hits. AID 602346; in the data active = inhibition above about 50%, passing the limit was not always enough; inconclusive = no clear call, values can overlap the other calls; inactive = below about 31%
SKN-1 inh: C. elegans SKN-1 inhibition; C. elegans VP596 Pgst-4::GFP/RFP ratio, acrylamide-induced, 24 h; inhibition, % at 21.8 µM; 360,000 compounds, 0.49% hits; AID 624304;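 active = interference check ratio from 0.5 to 1.5 plus GFP to RFP signal ratio inhibition reaching or exceeding a fixed threshold, cut at about 30% in these data, passing the limit was not always enough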
esBAF inh: inhibitors of esBAF chromatin remodeling in mouse ES cells | Bmi1-luciferase knock-in reporter, 24 h; 100% = twice the neutral-well signal | reporter increase, % at 12.5 µM | 350,000 compounds, 2% hits | AID 602393; in the data active = activation above about 40%; inconclusive = no clear call, values can overlap the other calls;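 note: 0% = median of the plate's neutral control wells and 100% = double that signal; a rise in the Bmi1 reporter signal indicates esBAF inhibition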
NadD inh: blocks S. aureus nicotinate mononucleotide adenylyltransferase. AID 602399. 360,000 compounds, 0.78% hits. purified NadD enzyme, colorimetric absorbance read-out. inhibition, % at 20 µM; in the data active = inhibition above about 26%
Numbers without * were called inactive; ? = inconclusive; . = no result given.

SMILES | SMARCA2 act | NR3A LBD binder | Vif inh | SKN-1 inh | esBAF inh | NadD inh
O=C(Cc1ccccn1)NCC[C@H]1CC[C@@H](NC(=O)Nc2ccc(Cl)cc2)[C@H](CO)O1 | . | . | . | . | -4 | .
Cc1ccc(NC(=O)CSc2nccn(-c3ccc4c(c3)OCCO4)c2=O)cc1 | 1 | 0 | ? | -7 | . | -1
Cc1nc2scc(-c3cccs3)c2c(=O)o1 | 2 | 2 | 4 | -6 | . | 0
COc1ccc(OCC(=O)Nc2ccc(N3CCCCC3)cc2)cc1 | 0 | 19* | -1 | 8 | . | -7
O=C(Nc1ccc(F)cc1)Nc1ccc2c(c1)[C@H]1C[C@H](CC(=O)N3CCOCC3)O[C@@H](CO)[C@H]1O2 | . | . | . | . | -6 | .
OC(Cc1ccncc1)(c1ccccc1)c1ccccc1 | 0 | 14* | -1 | 5 | -3 | -1
CO[C@@H]1CN(C)C(=O)c2cc(NC(=O)c3cccc(Oc4ccccc4)c3)ccc2OC[C@H](C)NC[C@H]1C | . | . | . | . | -7 | .
COc1ccc(NC(=O)/C(N=Nc2cc(S(=O)(=O)Nc3ccc(OC)cc3)ccc2OC)=C(\C)O)cc1 | -3 | 11* | 3 | -1 | . | -1
Clc1ccc(-c2nnc(CCc3ccccc3)o2)c(Cl)c1 | 6 | 1 | -2 | 8 | 60* | -4
COc1cc(NC(=O)CN2C(=O)C(=O)N(C3CCCC3)C2=O)cc(OC)c1 | -3 | -36 | -1 | -16 | 1 | -3
C[C@@H]1CN([C@H](C)CO)C(=O)c2cc(NC(=O)c3ccccc3)ccc2O[C@@H](C)CCCCO[C@H]1CN(C)C(=O)Cc1ccccc1 | . | . | . | . | 3 | .
C[C@H]1CN([C@@H](C)CO)C(=O)c2cc(NS(C)(=O)=O)ccc2O[C@@H]1CN(C)Cc1ccc(-c2ccccc2)cc1 | . | . | . | . | -3 | .
COC(=O)c1ccccc1SCc1csc(C)n1 | 0 | 1 | 0 | 7 | 4 | -6
Cc1ccc(CN(C)C(=O)c2cc(COc3ccc(F)cc3Cl)on2)o1 | 1 | 2 | 12 | -3 | 60* | -16
COCC(=O)N(C)C[C@H]1Oc2cc(-c3cccnc3)ccc2S(=O)(=O)N([C@H](C)CO)C[C@@H]1C | . | . | . | . | -3 | .
COC(=O)c1ccc(NC(=O)c2cc(-c3ccccn3)nc3ccccc23)cc1 | 0 | -6 | 62* | 1 | -5 | 8
COc1ccc(OCC(O)CNC(C)c2ccccc2)cc1 (stereo unspecified) | -4 | 1 | -3 | -6 | -3 | -10
C[C@@H]1CN([C@@H](C)CO)C(=O)Cc2cc(NC(=O)Cc3cn(C)c4ccccc34)ccc2O[C@@H]1CN(C)C | . | . | . | . | -2 | .
O=C(CCCN1C(=O)C2CC=CCC2C1=O)Nc1cccc(F)c1 (stereo unspecified) | -2 | 11* | 3 | -1 | -6 | -6
c1ccc2cc(C3OCC4(CCCC4)CO3)ccc2c1 | 1 | . | . | 10 | 71* | 0
Cc1ccc(CNC(=O)c2cc(-c3cc(C)cc(C)c3O)n[nH]2)cc1 | -3 | 11* | 6 | -1 | -9 | -3
COc1cc(/C=C(\C#N)C(=O)NCC2CCCO2)ccc1OCC(N)=O (stereo unspecified) | 0 | -2 | -3 | 6 | . | -6
CC(=O)Nc1cccc(-c2csc(Nc3ccccn3)n2)c1 | 6 | 8 | -14 | 15 | 9 | -5
O=C(NN=Cc1ccc2c(c1)OCO2)NN=Cc1ccc2c(c1)OCO2 | 0 | 26* | -4 | -4 | . | 3
O=C([C@H]1[C@H](CO)[C@H]2Cn3c(ccc(-c4ccccc4F)c3=O)[C@@H]1N2C(=O)C1CC1)N1CCOCC1 | . | . | . | . | 2 | .
SMILES | SMARCA2 act | NR3A LBD binder | Vif inh | SKN-1 inh | esBAF inh | NadD inh
CC1=NN(c2ccccc2)C(=O)C1N=Nc1ccc(N)cc1 (stereo unspecified) | -2 | -7 | . | 41* | 26 | 17
COc1ccc(NC(=O)Nc2cc(F)ccc2C)cc1 | -4 | 7 | -8 | -8 | . | -1
CC(C)c1ccc(NC(=S)NNC(=O)c2cccnc2)cc1 | -2 | 1 | 6 | -12 | . | -2
COc1ccc2[nH]c(=O)c(CN(Cc3cccs3)C(=S)Nc3cccc(C)c3)cc2c1 | 1 | 10* | -1 | -2 | . | 20
CCc1cc2c(Sc3nc4ccccc4s3)ncnc2s1 | -6 | 2 | 89* | 12 | 19 | 0
O=C(Nc1ccc(Cl)cc1)/C(=C/c1cccc(O)c1)c1nc2ccccc2s1 | -10 | 26* | 15 | 5 | . | 17
CCCNC(=O)Nc1ccc2c(c1)OC[C@H](C)N(C(=O)C1CC1)C[C@H](C)[C@@H](OC)CN(C)C2=O | . | . | . | . | -11 | .
COc1cc(NC(=O)CN2C(=O)C(=O)N(CC(C)C)C2=O)cc(OC)c1 | -2 | 29* | 9 | -2 | -2 | -4
COc1ccc(-c2cc(-c3ccc(C)cc3)n[nH]2)c(O)c1 | 0 | 31* | 5 | 39* | ? | -6
Clc1ccccc1OCCn1nnc2ccccc21 | 4 | 1 | -2 | 11 | 63* | -9
COc1ccnc(CSC(N)=Nc2ccc(F)cc2)c1 | 5 | 1 | 2 | -1 | 56* | 4
COc1ccc(NC(=O)N(C)C[C@H]2Oc3ccc(NS(=O)(=O)c4ccc(F)cc4)cc3CC(=O)N([C@H](C)CO)C[C@H]2C)cc1 | . | . | . | . | 2 | .
O=C1N/C(=N\N=C\c2cccnc2)SC1Cc1ccc(SC(F)F)cc1 (stereo unspecified) | -3 | -15 | 7 | -9 | -23 | 6
O=C(Nc1cccnc1)Nc1cc(Cl)cc(Cl)c1 | -2 | 21* | 3 | 7 | . | -7
O=C(O)c1ccc(-n2ncc3c2/C(=C/c2cccc([N+](=O)[O-])c2)CC3)cc1 | 1 | -1 | 3 | 14 | . | 11
CCCc1cc(-c2nc(-c3ccc(Cl)cc3)cs2)ccn1 | 3 | -7 | -6 | 56* | 19 | 8
CCS(=O)(=O)NCC[C@@H]1CC[C@@H](NS(=O)(=O)c2cccc(Cl)c2)[C@H](CO)O1 | . | . | . | . | 2 | .
COc1cccc(NC(=O)Nc2ccc3nsnc3c2)c1 | -1 | 37* | . | 14 | 35 | -10
COc1cccc(C(=O)Nc2cccc(-c3ccc4nncn4n3)c2)c1OC | -3 | 0 | 5 | -18 | 0 | -3
CC(=O)Nc1ccc(NC(=O)CSc2nnc(NC(=O)c3ccco3)s2)cc1 | 4 | 16* | 3 | -12 | 2 | -2
N#CC1=C(N)N2C(=C(C#N)C1c1ccc(Br)cc1)Nc1ccccc12 (stereo unspecified) | -4 | 23* | . | . | . | .
Cc1ccc(C(=O)CCNc2ccccc2)o1 | 4 | 0 | -8 | 7 | 52* | 2
